Tg IFNy HTS = T. gondii growth inhibition under IFN-gamma; Toxoplasma gondii growth in IFN-gamma-treated host cells; stronger effect = lower value; activity change, negative = inhibition, % (concentration not given with the values); 69,000 compounds, 3.8% hits; AID 1259416; in the data active means activity change below about -70%, passing the limit was not always enough;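 further: host cells are HeLa cells infected with Toxoplasma gondii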
Of the large screens only hits and unclear results are named; the others gave an inactive call; ! = not confirmed by another sample. This is one part of a sample in which hits are shown more often than they occur.

O=C(Cn1ncc2c(N3CCCCCC3)ncnc21)NCc1ccc(F)c(Cl)c1	none
CC(C)c1c(O)ccc2c1CCC1C(C)(C)CCC[C@]21C (stereo partly specified)	none
CCOC(=O)c1nc(NCCCN2CCN(Cc3ccccc3)CC2)c2ccccc2n1	none
O=C(Nc1ccc(OCc2ccccc2F)cc1)c1ccc(-n2cnnc2)cc1	none
CN1C(=O)c2cc(NC(=O)Cc3cccs3)ccc2OC[C@@H]2O[C@H](CC(=O)NCc3ccc(-c4ccccc4)cc3)CC[C@H]21	none
Cc1ccc(S(=O)(=O)N(C)c2cncc(C(=O)Nc3ccccc3Cl)c2)cc1	none
CSc1nc(-c2cccs2)cc(C(F)(F)F)c1C#N	none
COc1ccc(-c2ccc(N)nc2)c(C)c1	none
Fc1cnc(NC2COC3(CCCN(CC4CCOCC4)C3)C2)nc1 (stereo unspecified)	none
CC1(C(=O)NCc2ccc(F)cc2F)CCN(C(=O)c2ccccc2)CC1	none
COc1ccc(CCNS(=O)(=O)c2cc3c4c(c2)CCC(=O)N4CCC3)cc1OC	none
O=C(CNCc1ccco1)Nc1ccc(S(=O)(=O)N2CCOCC2)cc1	none
O=C(Cc1c[nH]c2ccccc12)NCC1CCN(c2cc(-c3ccncc3)[nH]n2)CC1	none
Cc1c(CN(C)C(=O)CCn2c(C)cccc2=O)[nH]c2ccccc12	none
COc1cc(C(=O)Oc2ccc(C3CCCCC3)cc2)cc(OC)c1OC	Tg IFNy HTS -94
COCc1cncc2c1CCN(C(=O)c1ccc[nH]1)C2	none
O=c1cc(CCn2cccn2)nc(-c2ccc(CN3CCNCC3)cc2)[nH]1	none
Cn1cc(N2CC3(CCN(CCO)C3)CC2=O)cn1 (stereo unspecified)	Tg IFNy HTS -87
CC(C)c1ccc2c(c1)CCC1[C@](C)(CN)CCC[C@]21C (stereo partly specified)	none
N#CCSC1=Nc2ccccc2C2=NC(CC(=O)NCc3ccc(F)cc3)C(=O)N12 (stereo unspecified)	none
CCCCn1nc(C)c2c1NC(=O)CC2C1CCNCC1 (stereo unspecified)	none
CCOC(=O)c1cccnc1N1Cc2cnc(-c3ccccc3)nc2C1	none
CO[C@@H]1CN(C)C(=O)c2ccc(NC(=O)Nc3cc(F)ccc3F)cc2OC[C@H](C)N(C(=O)c2ccccn2)C[C@@H]1C	none
CN1CCc2[nH]nc(C(=O)N3CCCC(N4CCCC4)C3)c2C1 (stereo unspecified)	none
CC(C)c1nccc(CN(Cc2ccco2)C(C)C(C)C)n1 (stereo unspecified)	none
COc1ccc(-c2nc(Nc3ccc(CN4CCC(C)CC4)cc3)c3ccccc3n2)cc1	none
CN(Cc1ccccc1)Cc1cc(C(=O)N(C)Cc2nccn2C)no1	none
COc1ccccc1OCCn1cc(C(=O)C(F)(F)F)c2ccccc21	none
COc1cccc(-c2ccc(C3[C@@H]4CN(S(=O)(=O)Cc5ccccc5)C[C@H]3N4)cc2)c1 (stereo partly specified)	Tg IFNy HTS -81
C=CC[C@H]1CC(C)=C[C@H](CC=C)N1Cc1ncccc1C(=O)O	none
COc1ccc(-c2cc(C(=O)N3CCN(S(=O)(=O)N4CCCC4)CC3)[nH]n2)cc1	none
CCN(CC)C(=O)CC1CC2(CCN(C(=O)c3ccco3)CC2)Oc2ccccc21 (stereo unspecified)	none
CN(CCC(C)(C)O)C(=O)c1ccc(N)nc1	none
CS(=O)(=O)N1CC[C@H](Oc2cccnc2)[C@@H](Cc2ccccc2)C1	none
CCN1c2cc(C)ccc2-n2cccc2C12CCN(S(=O)(=O)c1ccc(OC)cc1)CC2	Tg IFNy HTS -91
O=C(Cc1ccccc1)NO	none
COc1ccc([C@H]2C3CCCCC3[C@@H]2NCc2cnc(C)nc2)cc1 (stereo partly specified)	none
S=C(NCc1ccccc1)Nc1ccc(Br)cc1	none
CN(C)c1ncnc2c1CCN(S(=O)(=O)c1cccc3nsnc13)C2	none
CCS(=O)(=O)N1CCc2nnc(CN(C)C(C)C)n2CC1	none
COc1ccc(CN(CC(=O)NC2CCCCC2)C(=O)c2ccc(-c3ccccc3)[nH]2)cc1	none
COCCN1C(=O)CCC12CCC(NCc1cnn(C)c1)CC2 (stereo unspecified)	none
C[C@@H]1CN([C@@H](C)CO)S(=O)(=O)c2ccc(C#CC3(O)CCCC3)cc2O[C@H]1CN(C)C(=O)Nc1cccc(F)c1	Tg IFNy HTS -91.8
CCCc1nc(N2CC(OCc3ccccc3)C2)c2cnn(C)c2n1	none
Cc1cnn(Cc2nc(-c3ccc(NC(=O)c4ccc(Cl)cc4)cc3)oc2C)c1	Tg IFNy HTS -87
COc1cccc(CC(=O)NCC2Cn3nncc3CO2)c1 (stereo unspecified)	none
Cc1oc(-c2ccc(C(=O)N3CCC(C)CC3)cc2)nc1CN1CCc2ccccc21	none
Cc1ccc(C(=O)NCCc2sc(-c3cccc(F)c3)nc2C)cc1	none
Cn1cc(-c2ncnc3c2CCN(c2ncc(F)cn2)CC3)cn1	none
COc1cc2cc(CN3CCCC(CO)(CO)C3)c(=O)[nH]c2cc1OC	none
Cc1c(C(=O)N2CC[C@@H]3O[C@@H](C)C[C@@H]3C2)oc2ccccc12	none
Cc1cccnc1CCNC(=O)C1CCCN(C2CCN(C(=O)C3CC3)CC2)C1 (stereo unspecified)	none
Cc1cccc(OCC(=O)N2CCC3(CC2)Nc2ccc(Cl)cc2-n2cccc23)c1	Tg IFNy HTS -107
CCn1cc(CC(=O)N2CCC(N3CCCCC3)CC2)c2cccnc21	none
Cc1ccc(Cl)cc1NC(=O)Nc1ccc(-c2nc(-c3ccccc3)co2)cc1	none
Cn1nc(CC2CCN(C(=O)C3C=CCN3)CC2)n(-c2ccccc2)c1=O (stereo unspecified)	none
CCOc1ccc(C(=O)Nc2ccc(-c3nc(Cn4cc(C)cn4)c(C)o3)cc2)cc1	Tg IFNy HTS -91
CCCCCCOc1nsnc1C1=CCCN(C)C1	Tg IFNy HTS -75
O=C(CC1COCCN1)NCC1(c2cccc(F)c2)CCOCC1 (stereo unspecified)	none
CCOCC1CC2(CCN(C(=O)Cc3ccccc3F)CC2)CO1 (stereo unspecified)	none
Nc1nc(Nc2ccc3c(c2)CC[C@@H](N2CCCC2)CC3)nn1-c1cc2c(nn1)-c1ccccc1CCC2	Tg IFNy HTS -76.4
Cc1ccc(C(=O)N2CCCN(Cc3cccs3)CC2)c(=O)[nH]1	none
Cc1ccc(-c2nc(CNC(=O)c3scnc3C)[nH]c2-c2ccccn2)cc1	none
NNC(=S)Nc1cc(C(F)(F)F)ccc1Cl	none
C/C=C/C(=O)Nc1ccccc1-c1ccc(-c2ccn[nH]2)cc1	Tg IFNy HTS -93
Cc1ccc(NC(=O)Cn2c(=O)cc(C(=O)N3CCc4ccccc4C3)c3ccccc32)cc1F	none
Cc1nn(Cc2nc(-c3ccc(NC(=O)c4ccc(N(C)C)cc4)cc3)oc2C)c(C)c1C	none
FC(F)(F)c1cc(CO[C@H]2CCCN[C@H]2c2ccccc2)cc(C(F)(F)F)c1	Tg IFNy HTS -81!
CC1(C)C2CC[C@]3(C)C(C(=O)C=C4[C@H]5C[C@@](C)(C(=O)O)CC[C@]5(C)CC[C@]43C)[C@@]2(C)CC[C@@H]1O (stereo partly specified)	none
C[C@@H]1CN([C@H](C)CO)C(=O)c2cc(NS(=O)(=O)c3ccc(Cl)cc3)ccc2O[C@@H](C)CCCCO[C@@H]1CN(C)Cc1ccncc1	Tg IFNy HTS -111.7
COC(=O)C1CCN(C(=O)c2cc3cccnc3n(Cc3ccc(F)cc3)c2=O)CC1	none
O=C(CSc1ncn[nH]1)NCc1cccnc1Oc1ccccc1F	none
COc1ccc(-c2ccc(NS(C)(=O)=O)nc2)c(OC)c1OC	none
O=C(NCCc1csc(-c2ccc(F)cc2)n1)c1cccc(F)c1	Tg IFNy HTS -90
Cc1csc(NC(=O)CN2C(=O)CCc3cc(S(=O)(=O)N4CCC(C)CC4)ccc32)n1	Tg IFNy HTS -93
O=C(c1c(F)cccc1F)N1CCN(S(=O)(=O)c2cc3c4c(c2)CCC(=O)N4CCC3)CC1	none
COc1cccc(C(=O)N2CCc3c([nH]c4ccccc34)C2c2ccc(F)cc2)c1 (stereo unspecified)	none
